Results on 30 targets are retold here after the supplement of paper PMC11482750.

± gives the standard deviation of the averaged measurements.

Compound in one assay: O=C/C=C/c1ccccc1 [cinnamaldehyde]
Put plainly: control-subtracted net OSN firing rate; higher = stronger neuronal activation. The conditions noted are these: odorant dilution (vol/vol): 1/100. The method, boiled down:
(§1)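 Responses come from single sensillum recordings of palp or antennal olfactory sensory neurons in 1–5-day-old fed female Scaptomyza species or D. melanogaster wild-type, mutant or at1 empty-neuron lines with Or42a homologs. Stimuli were 1 s pulses of odorant at 1:100 vol/vol in mineral oil or dimethyl sulfoxide into 16 ml/min filtered air. Spikes from 0.2 s after onset, counted over 0.5 s, were background-subtracted, doubled, solvent-corrected and averaged over replicates.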
For the target S. pallida pb1b-like, the “control-subtracted net OSN firing rate” value was found to be 4.67 ± 8.6 spikes/s.
Take S. flava pb2b-like: the “control-subtracted net OSN firing rate” value was -1.33 ± 7.1 spikes/s.
For the target S. pallida pb1a-like, the “control-subtracted net OSN firing rate” value worked out at 19.3 ± 13 spikes/s.
With Canton-S (D. melanogaster) pb2b, the “control-subtracted net OSN firing rate” value was 5.14 ± 12 spikes/s.
The same measure, in the same setting: as for S. hsui pb3a-like, the figure is 6.33 ± 9.9 spikes/s.
As for S. flava pb3b-like, the “control-subtracted net OSN firing rate” value is 4.33 ± 16 spikes/s.
Consider S. montana pb2b-like, for which the “control-subtracted net OSN firing rate” value came out at 6.67 ± 12 spikes/s.
As for S. montana pb1b-like, the “control-subtracted net OSN firing rate” value turned out to be 4 ± 5.4 spikes/s.
Take S. pallida pb2a-like: the “control-subtracted net OSN firing rate” value came out at 6.67 ± 4.8 spikes/s.
As to S. montana pb3a-like, the “control-subtracted net OSN firing rate” value is -2.67 ± 16 spikes/s.
With S. montana pb2a-like, the “control-subtracted net OSN firing rate” value was determined as 13.7 ± 10 spikes/s.
On to Canton-S (D. melanogaster) pb1b, for which the “control-subtracted net OSN firing rate” value came to 2.67 ± 9.5 spikes/s.
Turning to S. montana pb1a-like, the “control-subtracted net OSN firing rate” value was determined as 17 ± 9 spikes/s.
On to Canton-S (D. melanogaster) pb3a, for which the “control-subtracted net OSN firing rate” value was found to be 0 ± 8.4 spikes/s.
Turning to Canton-S (D. melanogaster) pb3b, the “control-subtracted net OSN firing rate” value is -1.67 ± 8.6 spikes/s.
The same measure, in the same setting: under Canton-S (D. melanogaster) pb2a stands 4.29 ± 8.4 spikes/s; under S. hsui pb3b-like, 2.67 ± 15 spikes/s.
Consider S. pallida pb3b-like, for which the “control-subtracted net OSN firing rate” value was -6.67 ± 18 spikes/s.
Regarding S. pallida pb3a-like, the “control-subtracted net OSN firing rate” value was 1 ± 8.3 spikes/s.
For S. hsui pb1a-like, the “control-subtracted net OSN firing rate” value is 12.7 ± 16 spikes/s.
As to S. flava pb1a-like, the “control-subtracted net OSN firing rate” value turned out to be 16.7 ± 17 spikes/s.
On to S. pallida pb2b-like, for which the “control-subtracted net OSN firing rate” value was determined as 8.33 ± 7.4 spikes/s.
As for S. hsui pb2b-like, the “control-subtracted net OSN firing rate” value is 11 ± 9.8 spikes/s.
In the case of S. hsui pb1b-like, the “control-subtracted net OSN firing rate” value was 6 ± 16 spikes/s.
Regarding S. flava pb2a-like, the “control-subtracted net OSN firing rate” value amounted to 0 ± 6.2 spikes/s.
Regarding S. flava pb3a-like, the “control-subtracted net OSN firing rate” value is -2 ± 10 spikes/s.
On to S. montana pb3b-like, for which the “control-subtracted net OSN firing rate” value is -1.67 ± 8.2 spikes/s.
Same read-out and setting: as for S. flava pb1b-like, the figure is 1.33 ± 17 spikes/s; as for Canton-S (D. melanogaster) pb1a, 7.11 ± 7.2 spikes/s; as for S. hsui pb2a-like, 2.67 ± 8.2 spikes/s.

Compound in the next assay: S=C=NCCc1ccccc1 [phenethyl isothiocyanate]
The description is as above. As to conditions: odorant dilution (vol/vol): 1/100. Summed up: as §1
In the case of S. pallida pb1b-like, the “control-subtracted net OSN firing rate” value is -11 ± 11 spikes/s.
In the case of S. flava pb2b-like, the “control-subtracted net OSN firing rate” value stood at 4 ± 15 spikes/s.
With S. pallida pb1a-like, the “control-subtracted net OSN firing rate” value stood at 3 ± 4.3 spikes/s.
With Canton-S (D. melanogaster) pb2b, the “control-subtracted net OSN firing rate” value was -1.14 ± 8.4 spikes/s.
Same read-out and setting: as for S. hsui pb3a-like, the figure is -4.67 ± 13 spikes/s; as for S. flava pb3b-like, 1.33 ± 4.3 spikes/s; as for S. montana pb2b-like, -4.33 ± 4.8 spikes/s.
The same measure, in the same setting: under S. montana pb1b-like stands 3.67 ± 2.9 spikes/s.
Turning to S. pallida pb2a-like, the “control-subtracted net OSN firing rate” value is 3.67 ± 4.6 spikes/s.
S. montana pb3a-like: the “control-subtracted net OSN firing rate” value is 2.33 ± 10 spikes/s.
Consider S. montana pb2a-like, for which the “control-subtracted net OSN firing rate” value is 2.67 ± 4.3 spikes/s.
Same read-out and setting: under Canton-S (D. melanogaster) pb1b stands -4.44 ± 6.8 spikes/s; under S. montana pb1a-like, 4.67 ± 7.9 spikes/s.
Take Canton-S (D. melanogaster) pb3a: the “control-subtracted net OSN firing rate” value turned out to be 1.17 ± 5.8 spikes/s.
Turning to Canton-S (D. melanogaster) pb3b, the “control-subtracted net OSN firing rate” value worked out at 0 ± 11 spikes/s.
As for Canton-S (D. melanogaster) pb2a, the “control-subtracted net OSN firing rate” value was 0 ± 5 spikes/s.
For the target S. hsui pb3b-like, the “control-subtracted net OSN firing rate” value was -3 ± 5.8 spikes/s.
On to S. pallida pb3b-like, for which the “control-subtracted net OSN firing rate” value is -5.67 ± 15 spikes/s.
On to S. pallida pb3a-like, for which the “control-subtracted net OSN firing rate” value is -4.33 ± 8.1 spikes/s.
As to S. hsui pb1a-like, the “control-subtracted net OSN firing rate” value is 3.67 ± 8.9 spikes/s.
On the same count and under the same terms, as for S. flava pb1a-like, the figure is -4 ± 3.8 spikes/s.
On the same count and under the same terms, under S. pallida pb2b-like stands 4.33 ± 5.8 spikes/s; under S. hsui pb2b-like, -0.333 ± 6 spikes/s.
On the same count and under the same terms, as for S. hsui pb1b-like, the figure is -3 ± 7.1 spikes/s.
In the case of S. flava pb2a-like, the “control-subtracted net OSN firing rate” value was -0.667 ± 5.8 spikes/s.
In the case of S. flava pb3a-like, the “control-subtracted net OSN firing rate” value stood at 3.33 ± 9.1 spikes/s.
In the case of S. montana pb3b-like, the “control-subtracted net OSN firing rate” value was -2.33 ± 8.7 spikes/s.
As for S. flava pb1b-like, the “control-subtracted net OSN firing rate” value turned out to be 3 ± 8.8 spikes/s.
Canton-S (D. melanogaster) pb1a: the “control-subtracted net OSN firing rate” value was 2 ± 9.3 spikes/s.
For S. hsui pb2a-like, the “control-subtracted net OSN firing rate” value came to 0.333 ± 5 spikes/s.
